According to PubChem BioAssay (NCI):
This is part of a sample that, as a whole, favours compounds with a hit. Of some 83,000 tested, about 20% had one in any assay.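 How to read the values: 0–100, growth inhibition (40 = 60% inhibited); 0, no net growth; -100 to 0, cell death (-40 = 40% of starting cells died; -100 = all dead).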 The source made the active and inactive calls. The calls were made as follows: active = growth percent below 10; inactive = the rest.

Legend:
Test in all cases: NCI-60 one-dose screen, 48 h (100 = growth as untreated, 0 = no growth, -100 = all killed)
Conditions in all cases: 10 µM unless noted
SR leukemia = test system: SR leukemia
RPMI-8226 leukemia = test system: RPMI-8226 leukemia
OVCAR-8 ovarian = test system: OVCAR-8 ovarian
OVCAR-5 ovarian = test system: OVCAR-5 ovarian
OVCAR-4 ovarian = test system: OVCAR-4 ovarian
SK-OV-3 ovarian = test system: SK-OV-3 ovarian
IGROV1 ovarian = test system: IGROV1 ovarian
OVCAR-3 ovarian = test system: OVCAR-3 ovarian
HS 578T breast = test system: HS 578T breast
NCI/ADR-RES ovarian = test system: NCI/ADR-RES ovarian

Measured: growth

CCCCCCOc1ccc(/C=N/Nc2cc(C)nc3ccc(Cl)cc23)cc1
active: SR leukemia -7.39% | RPMI-8226 leukemia -35.3% | OVCAR-8 ovarian -36.4% | OVCAR-4 ovarian -58.1% | IGROV1 ovarian -79% | OVCAR-3 ovarian -97% | NCI/ADR-RES ovarian -27.8%
inactive: OVCAR-5 ovarian 26.5% | SK-OV-3 ovarian 90.2% | HS 578T breast 28.5%

CCOC(=O)c1cc(C(=O)c2ccc(OC)c(OC)c2)n2c1ccc1ccccc12
inactive: SR leukemia 86.5% | RPMI-8226 leukemia 80% | OVCAR-8 ovarian 94.7% | OVCAR-5 ovarian 104% | OVCAR-4 ovarian 91.9% | SK-OV-3 ovarian 93% | IGROV1 ovarian 58.6% | OVCAR-3 ovarian 99.6% | HS 578T breast 93.8% | NCI/ADR-RES ovarian 91.5%

O=C(NNc1nc2c(F)cccc2n2cccc12)c1cnccn1
inactive: RPMI-8226 leukemia 10.6% | OVCAR-8 ovarian 21.1% | OVCAR-5 ovarian 39% | OVCAR-4 ovarian 28.1% | SK-OV-3 ovarian 28.4% | IGROV1 ovarian 21.1% | OVCAR-3 ovarian 23.2% | HS 578T breast 77.3%
active: SR leukemia 7.37% | NCI/ADR-RES ovarian 3.12%

C=C1C(=O)O[C@H]2[C@H]1CC/C(CNC(=O)/C=C/c1cccc(OC)c1)=C\CC[C@@]1(C)O[C@@H]21
active: SR leukemia 8.06% | RPMI-8226 leukemia 2.73% | OVCAR-8 ovarian 3.77% | OVCAR-3 ovarian -62.6%
inactive: OVCAR-5 ovarian 39.8% | OVCAR-4 ovarian 19.4% | SK-OV-3 ovarian 86% | IGROV1 ovarian 20.6% | HS 578T breast 73.1% | NCI/ADR-RES ovarian 82.6%

O=C1Nc2cc(-c3ccc(NC(=O)C4CC4)cc3)ccc2/C1=C/c1ccc[nH]1
inactive: SR leukemia 44.8% | RPMI-8226 leukemia 93.6% | OVCAR-8 ovarian 110% | OVCAR-5 ovarian 98% | OVCAR-4 ovarian 73.4% | SK-OV-3 ovarian 105% | IGROV1 ovarian 99.2% | OVCAR-3 ovarian 110% | HS 578T breast 110% | NCI/ADR-RES ovarian 106%

NC(=O)Nc1ccc(-n2cnc3cc(-c4ccc(O)cc4)ccc32)cc1
inactive: SR leukemia 88.1% | RPMI-8226 leukemia 91.5% | OVCAR-8 ovarian 97.4% | OVCAR-5 ovarian 97.5% | OVCAR-4 ovarian 89% | SK-OV-3 ovarian 137% | IGROV1 ovarian 108% | OVCAR-3 ovarian 108% | HS 578T breast 109% | NCI/ADR-RES ovarian 103%

N#CC1C(C#N)C(C(=O)c2ccc(Br)cc2)N2c3ccccc3C=CC12 (stereo not given)
inactive: SR leukemia 34.9% | RPMI-8226 leukemia 94.1% | OVCAR-8 ovarian 90.9% | OVCAR-5 ovarian 55.2% | OVCAR-4 ovarian 43.7% | SK-OV-3 ovarian 79.4% | IGROV1 ovarian 39.7% | OVCAR-3 ovarian 75.5% | HS 578T breast 77.6% | NCI/ADR-RES ovarian 64.1%

O=C(O)c1ccc(NCc2cn(-c3ccc(C(F)(F)F)cc3)nc2-c2ccc(C(=O)O)cc2)cc1
inactive: SR leukemia 97.3% | RPMI-8226 leukemia 112% | OVCAR-8 ovarian 103% | OVCAR-5 ovarian 103% | OVCAR-4 ovarian 111% | SK-OV-3 ovarian 113% | IGROV1 ovarian 106% | OVCAR-3 ovarian 115% | HS 578T breast 107% | NCI/ADR-RES ovarian 104%

CCOC(=O)Oc1c(OC)cc(C(=O)c2ccc(OC)c(O)c2OC)cc1OC
inactive: SR leukemia 28% | RPMI-8226 leukemia 21% | OVCAR-8 ovarian 28.5% | OVCAR-5 ovarian 76.6% | OVCAR-4 ovarian 75.3% | SK-OV-3 ovarian 31.6% | IGROV1 ovarian 41.8% | HS 578T breast 14.7%
active: OVCAR-3 ovarian -1.93% | NCI/ADR-RES ovarian -9.66%

O=C(/C=C(O)/C=C/c1ccc(SC(F)(F)F)cc1)/C=C/c1ccc(SC(F)(F)F)cc1
inactive: SR leukemia 40.8% | RPMI-8226 leukemia 38.9% | OVCAR-8 ovarian 96% | OVCAR-5 ovarian 118% | OVCAR-4 ovarian 97.3% | SK-OV-3 ovarian 119% | IGROV1 ovarian 80.6% | OVCAR-3 ovarian 88% | HS 578T breast 98.2% | NCI/ADR-RES ovarian 104%

CCOC(=O)/C(C#N)=C1/NNC(=Nc2cccnc2)S1
inactive: SR leukemia 118% | RPMI-8226 leukemia 107% | OVCAR-8 ovarian 92.2% | OVCAR-5 ovarian 102% | OVCAR-4 ovarian 100% | SK-OV-3 ovarian 85.7% | IGROV1 ovarian 111% | OVCAR-3 ovarian 101% | HS 578T breast 96.7% | NCI/ADR-RES ovarian 105%

Cn1ccnc1C(=O)/C=C/c1ccc(CC(=O)NC2CCCCC2)cc1
inactive: SR leukemia 24.8% | RPMI-8226 leukemia 20.3% | OVCAR-8 ovarian 62.4% | OVCAR-5 ovarian 96.8% | OVCAR-4 ovarian 58.6% | SK-OV-3 ovarian 92.9% | IGROV1 ovarian 60.4% | OVCAR-3 ovarian 27.6% | HS 578T breast 86.1% | NCI/ADR-RES ovarian 75.9%

COc1ccc(C/C(C)=C(/c2ccc(OCCCN(C)C)cc2)c2ccc(OC(C)=O)cc2)cc1
active: SR leukemia 9.44%
inactive: RPMI-8226 leukemia 79.2% | OVCAR-8 ovarian 95.5% | OVCAR-5 ovarian 85.7% | OVCAR-4 ovarian 79.6% | SK-OV-3 ovarian 88% | IGROV1 ovarian 58.4% | OVCAR-3 ovarian 91.1% | HS 578T breast 64.1% | NCI/ADR-RES ovarian 92.3%

S=c1cc(S)c2cc(Br)ccc2[nH]1
inactive: SR leukemia 94.1% | RPMI-8226 leukemia 96.7% | OVCAR-8 ovarian 91.5% | OVCAR-5 ovarian 114% | OVCAR-4 ovarian 92.6% | SK-OV-3 ovarian 98.6% | IGROV1 ovarian 89.5% | OVCAR-3 ovarian 100% | HS 578T breast 109% | NCI/ADR-RES ovarian 101%

O=C(Nc1ccccc1)Nc1ccc2cc3ccc(NC(=O)Nc4ccccc4)cc3nc2c1
inactive: RPMI-8226 leukemia 104% | OVCAR-5 ovarian 92.4% | SK-OV-3 ovarian 112% | IGROV1 ovarian 51% | NCI/ADR-RES ovarian 102%
active: SR leukemia -18.6% | OVCAR-8 ovarian -23.7% | OVCAR-4 ovarian -31.9% | OVCAR-3 ovarian -11.6% | HS 578T breast -26.7%

COc1cccc(-c2ccc3c(c2)NC(=O)/C3=C\c2ccc[nH]2)c1
active: SR leukemia 8.43%
inactive: RPMI-8226 leukemia 17.5% | OVCAR-8 ovarian 74.2% | OVCAR-5 ovarian 53.2% | OVCAR-4 ovarian 54.7% | SK-OV-3 ovarian 58.9% | IGROV1 ovarian 29.7% | OVCAR-3 ovarian 12.7% | HS 578T breast 56.4% | NCI/ADR-RES ovarian 40.4%

Cc1ccc(CNc2c3ccccc3nc3cc(NC(=O)CCN4CCCC4)ccc23)cc1
inactive: OVCAR-5 ovarian 20.7% | SK-OV-3 ovarian 42.5% | HS 578T breast 14.6% | NCI/ADR-RES ovarian 63.1%
active: SR leukemia -49.4% | RPMI-8226 leukemia -44.6% | OVCAR-8 ovarian 7.44% | OVCAR-4 ovarian -38.4% | IGROV1 ovarian 5.63% | OVCAR-3 ovarian -73.3%

CCNC(=O)Oc1ccc(/C(=C(\C)c2ccccc2)c2ccc(OCCN3CCCCC3)cc2)cc1
active: SR leukemia 4.98%
inactive: RPMI-8226 leukemia 38.7% | OVCAR-8 ovarian 73.6% | OVCAR-5 ovarian 84.8% | OVCAR-4 ovarian 65.5% | SK-OV-3 ovarian 53.6% | IGROV1 ovarian 79.9% | OVCAR-3 ovarian 69.4% | HS 578T breast 57.5% | NCI/ADR-RES ovarian 66.8%

COc1cc2c(c(OC)c1OC)-c1ccc(NNC(=S)N(Cc3cccc(C[N+](Cc4cccc(CNC56CC7CC(CC(C7)C5)C6)c4)(Cc4cccc(CNC56CC7CC(CC(C7)C5)C6)c4)Cc4cccc(CN(C(=S)NNc5ccc6c(cc5=O)[C@@H](NC(C)=O)CCc5cc(OC)c(OC)c(OC)c5-6)C56CC7CC(CC(C7)C5)C6)c4)c3)C34CC5CC(CC(C5)C3)C4)c(=O)cc1[C@@H](NC(C)=O)CC2 (stereo not given in full)
inactive: OVCAR-8 ovarian 16.1% | OVCAR-5 ovarian 37% | OVCAR-4 ovarian 29.3% | SK-OV-3 ovarian 37% | IGROV1 ovarian 10.6% | OVCAR-3 ovarian 20.7% | NCI/ADR-RES ovarian 76.3%
active: SR leukemia -49.9% | RPMI-8226 leukemia -46.6% | HS 578T breast 7.62%

C=C1C(=O)O[C@H]2[C@H]1CC/C(COC(=O)NCCc1c[nH]c3ccc(OC)cc13)=C\CC[C@@]1(C)O[C@@H]21
active: RPMI-8226 leukemia -18.4% | OVCAR-4 ovarian -13.1% | IGROV1 ovarian -5.2% | OVCAR-3 ovarian -74.3%
inactive: SR leukemia 11.6% | OVCAR-8 ovarian 20.4% | OVCAR-5 ovarian 51.8% | SK-OV-3 ovarian 118% | HS 578T breast 79.9% | NCI/ADR-RES ovarian 83.5%

NC1=NN=C(N)C1=Cc1cc2ccccc2n2nnnc12
inactive: SR leukemia 94.4% | RPMI-8226 leukemia 105% | OVCAR-8 ovarian 98.1% | OVCAR-5 ovarian 108% | OVCAR-4 ovarian 105% | SK-OV-3 ovarian 91.7% | IGROV1 ovarian 103% | OVCAR-3 ovarian 105% | HS 578T breast 94.7% | NCI/ADR-RES ovarian 105%

CCOC(=O)c1cc(C#N)n2ccc3ccccc3c12
inactive: SR leukemia 115% | RPMI-8226 leukemia 111% | OVCAR-8 ovarian 100% | OVCAR-5 ovarian 94.2% | OVCAR-4 ovarian 95.3% | SK-OV-3 ovarian 36.5% | IGROV1 ovarian 99.7% | OVCAR-3 ovarian 102% | HS 578T breast 112% | NCI/ADR-RES ovarian 102%

O=C1Nc2cc(-c3cccc(O)c3)ccc2/C1=C/c1ccc[nH]1
active: SR leukemia 4.14% | RPMI-8226 leukemia -15% | SK-OV-3 ovarian 3.46% | IGROV1 ovarian 8.78% | OVCAR-3 ovarian -1.19% | HS 578T breast -4.18%
inactive: OVCAR-8 ovarian 26.6% | OVCAR-5 ovarian 19.4% | OVCAR-4 ovarian 25.4% | NCI/ADR-RES ovarian 23.8%

CCCCCOc1ccc(/C=N/Nc2cc(C)nc3ccc(Cl)cc23)cc1
active: SR leukemia -21.9% | RPMI-8226 leukemia -23.1% | OVCAR-8 ovarian -43.1% | OVCAR-4 ovarian -14.1% | IGROV1 ovarian -76.8% | OVCAR-3 ovarian -79.4%
inactive: OVCAR-5 ovarian 93.7% | SK-OV-3 ovarian 90.4% | HS 578T breast 51.3% | NCI/ADR-RES ovarian 53.5%

C=C1C(=O)O[C@H]2[C@H]1CC/C(CNS(=O)(=O)c1cccc3ccccc13)=C\CC[C@@]1(C)O[C@@H]21
active: RPMI-8226 leukemia -16.5%
inactive: SR leukemia 10.7% | OVCAR-8 ovarian 38.5% | OVCAR-5 ovarian 61.9% | OVCAR-4 ovarian 42.8% | SK-OV-3 ovarian 107% | IGROV1 ovarian 15.4% | OVCAR-3 ovarian 11.1% | HS 578T breast 60.9% | NCI/ADR-RES ovarian 74.3%

COc1ccc(/C=C/c2nc(Nc3cccc(NC(C)=O)c3)c3ccccc3n2)cc1
inactive: SR leukemia 64.7% | RPMI-8226 leukemia 89.3% | OVCAR-8 ovarian 84.5% | OVCAR-5 ovarian 86.8% | OVCAR-4 ovarian 104% | SK-OV-3 ovarian 99.5% | IGROV1 ovarian 99.7% | OVCAR-3 ovarian 97.7% | HS 578T breast 89.1% | NCI/ADR-RES ovarian 90%
